Screens: PubChem, National Center for Advancing Translational Sciences (NCATS)
Shown are actives, neighbours in structure and some others; about 1.9% of the full set was active somewhere.
LDHA inh: qHTS assay for inhibitors of human lactate dehydrogenase | L-lactate dehydrogenase A chain (Homo sapiens), P00338 | purified LDHA, NADH/diaphorase-resazurin fluorescence; active compounds read low | activity change, % (values are at about 110 or 230 µM) | 480,000 compounds, 0.15% hits; in the data active = activity change below about -30%; inconclusive = mostly about -25% to -30%
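Enzyme activity of human lactate dehydrogenase 5 (2 nM; 0.06 mM NADH, 0.2 mM pyruvate, 5 min, RT) is measured via a resazurin/diaphorase fluorescence readout of residual NADH.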
FUS suppressor: qHTS for Suppressors of FUS Proteinopathy: Primary screen using FUS-linked yeast assay; S. cerevisiae FUS-expressing, growth rescue, OD600, 24 h; Potency, µM (highest dose often 76.6 µM), usual class: activators; 390,000 compounds, 0.24% hits; AID 1347120, 2019; also: nearly all actives have a fitted effect of over 55% in size
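Yeast expressing FUS under galactose induction, OD 0.005 in 2% galactose medium; compounds in a dilution series, 24 h at 30C. Growth rescue by absorbance at 600 nm; CP55940 positive control, DMSO negative.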
TDP43 rescue: qHTS of TDP-43 Inhibitors; TDP-43 expressing yeast growth rescue, BacTiter-Glo, 24 h; Potency, µM (doses to about 46.1 µM), usual class: activators; 410,000 compounds, 1.8% hits; AID 652104, 2013; also: nearly all actives have a fitted effect of over 50% in size
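Luminescence from BacTiter-Glo reports growth of TDP-43-expressing yeast after 24 hr at 30 deg C with compound. Cells were raffinose-pregrown to mid-log, then seeded in galactose medium at OD600=0.02.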
Abeta rescue: qHTS for compounds that reverse cellular toxicity of Amyloid beta (A-beta) peptide in yeast: Primary Screen; yeast expressing A-beta42, growth rescue, OD600, 48 h; response scale: 0% DMSO, 100% iron-clioquinol control; Potency, µM (doses to about 46.1 µM), actives largely listed as activators; AID 1347071, 2019; 410,000 compounds, 0.063% hits; also: nearly all actives have a fitted effect of over 55% in size
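Yeast growth medium received pinned compounds, then yeast cells expressing toxic A-beta were added; plates incubated at 30 C for 48 hr. Growth read as absorbance at 600 nm, normalized to DMSO and equimolar FeCl3 plus clioquinol controls.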
PTHR1 ag: qHTS for PTHR1 Agonists: Primary Screen; Parathyroid hormone/parathyroid hormone-related peptide receptor (Homo sapiens), Q03431; HEK293 GP2 PTHR1 cells, GloSensor cAMP luminescence, 1 h; Potency, µM (doses to about 115 µM), actives largely listed as activators; 410,000 compounds, 0.075% hits; AID 743266, 2014; also: nearly all actives have a fitted effect of over 55% in size
Target sequence (Q03431 whole entry, looked up): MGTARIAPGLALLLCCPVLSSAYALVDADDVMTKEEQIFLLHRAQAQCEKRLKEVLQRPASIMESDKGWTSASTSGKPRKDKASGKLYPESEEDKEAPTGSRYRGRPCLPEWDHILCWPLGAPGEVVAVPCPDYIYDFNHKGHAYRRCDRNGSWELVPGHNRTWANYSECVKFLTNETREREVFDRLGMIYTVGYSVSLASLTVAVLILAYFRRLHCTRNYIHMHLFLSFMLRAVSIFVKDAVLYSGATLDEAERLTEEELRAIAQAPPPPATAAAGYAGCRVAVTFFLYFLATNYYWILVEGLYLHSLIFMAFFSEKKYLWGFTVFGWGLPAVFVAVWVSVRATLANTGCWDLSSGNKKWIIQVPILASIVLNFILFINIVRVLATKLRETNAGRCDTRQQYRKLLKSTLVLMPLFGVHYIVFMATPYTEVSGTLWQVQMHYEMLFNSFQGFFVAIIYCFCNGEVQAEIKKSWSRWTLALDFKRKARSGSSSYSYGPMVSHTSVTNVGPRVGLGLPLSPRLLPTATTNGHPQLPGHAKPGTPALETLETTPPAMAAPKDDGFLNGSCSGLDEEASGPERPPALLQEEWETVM
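HEK-293-derived GP2 cells expressing PTHR1 and a GloSensor cAMP reporter, 3,000/well, plated overnight, given luciferin plus IBMX (each 0.5 mM as added) for 1 h at 37 °C, then compound for 1 h at 37 °C. Luminescence was read after 15 min at room temperature.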
aSyn yeast inh: qHTS of alpha-syn Inhibitors. Yeast expressing alpha-synuclein, growth rescue, BacTiter-Glo, 24 h. 370,000 compounds, 0.14% hits. Potency, µM (highest dose often 46.1 µM), actives largely listed as activators; also: nearly all actives have a fitted effect of over 65% in size
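Readout is rescue of growth in alpha-synuclein-expressing yeast, so inhibitors of toxicity appear as activators. Growth after 24 hr at 30 deg C in galactose medium is quantified by luminescence.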
Hits are given with their value; – = inactive; ? = inconclusive; · = no result shown. Unless noted, calls follow the shape of the dose curve; as a rule, active = well fitted curve in the direction sought with a large enough effect; inconclusive = small, poorly fitted or top-dose-only effect, or another doubt; inactive = no such curve, though single readings can be large; an effect the other way counts as inactive or inconclusive.

SMILES	LDHA inh	FUS suppressor	TDP43 rescue	Abeta rescue	PTHR1 ag	aSyn yeast inh
CNc1oc(-c2ccc(C)cc2)nc1P(=O)(OC)OC	–	·	·	·	·	·
c1ccc(-n2nnnc2C2(NC3CCCCC3)CCCCC2)cc1	–	·	·	·	·	·
COC(=O)[C@@H]1N=C(c2ccc(OC)cc2)O[C@]12C(=O)N(Cc1ccc(OC)cc1)c1ccccc12	–	14.1µM	–	–	–	–
CCOC(=O)c1c(NC(=O)c2c(N)n(CCCOC)c3nc4ccccc4nc23)sc2c1CCCC2	–	–	–	–	–	–
CSc1nc(N)c2c(n1)OC(N)=C(C#N)C2c1cc(Br)ccc1F (stereo not drawn)	–	·	·	·	·	·
Cc1ccc2[nH]c(C)c(C(O)CN3CCCCC3)c2c1 (stereo not drawn)	–	·	·	·	·	·
CCOC(=O)[C@]12Cc3c(cc(OC)c(OC)c3OC)[C@H]1N(C(C)C)C(=O)c1ccccc12	–	–	–	–	–	–
CCOC(=O)[C@]12Cc3ccccc3[C@H]1N(C)C(=O)c1cc(OC)ccc12	–	–	35.5µM	–	–	–
Cc1ccc(/C=C2\C(=O)NC(=S)N(c3ccc(F)cc3)C2=O)o1	–	–	11.2µM	–	–	–
Cc1ccccc1CN1C(=O)C(C)N=C(c2ccccc2)c2ccccc21 (stereo not drawn)	–	–	14.1µM	–	–	·
O=C1CC(c2ccccc2)[Se]C(c2ccccc2)C1 (stereo not drawn)	–	·	·	·	·	·
Cc1cccc(-n2c(-c3cccs3)nc3ccccc3c2=O)c1	–	–	20µM	–	–	–
Cc1cccc(Cn2cc(C=O)c3ccccc32)c1	–	–	14.1µM	–	–	–
CC(C(=O)c1ccc(Cl)cc1Cl)n1cncn1 (stereo not drawn)	–	–	–	–	–	–
CCOC(=O)c1c(NC(NC(=O)CF)C(Cl)(Cl)Cl)sc2c1CCCC2 (stereo not drawn)	–	–	22.4µM	–	–	–
COC(=O)C1=C(c2cccc3c2S(=O)(=O)c2ccccc2-3)C[C@@H]2CC[C@H]1N2C(=O)N1CCc2cc(OC)c(OC)cc2C1	–	20µM	?	–	–	–
N#Cc1ccc(NC(=O)Cc2ccc3c(c2)CCC3)cc1Cl	–	·	·	·	·	·
CCOC(=O)[C@]12Cc3c(cc(OC)c(OC)c3OC)[C@H]1N(C)C(=O)c1cc(OC)ccc12	–	–	17.8µM	–	–	–
C1CC2CCC1CNC2	–	·	·	·	·	·
CC(=O)C1CCC2C3C(N4CC4)CC4=CC(=O)CCC4(C)C3CCC12C (stereo not drawn)	–	·	–	–	–	–
COc1cc(C)cc2oc(=O)c(CC(=O)N3CCN(CCc4ccccn4)CC3)c(C)c12	–	·	·	·	·	·
CC(C)(C)C(O)C(Oc1ccc(Cl)cc1)n1cncn1 (stereo not drawn)	–	–	2.51µM	?	–	?
COc1cccc(CNC(=O)c2cc3c(-c4ccccc4F)nn(C)c3s2)c1	–	?	?	–	–	·
NCCc1ccc(OC(F)(F)F)cc1	–	·	·	·	·	·
COc1ccc(CNCCc2c[nH]c3ccccc23)cc1	–	·	·	·	·	·
SMILES	LDHA inh	FUS suppressor	TDP43 rescue	Abeta rescue	PTHR1 ag	aSyn yeast inh
CC(C)NC1CCC(C(C)(C)C)CC1 (stereo not drawn)	–	·	·	·	·	·
O=C(O)c1cc[c]([Hg][Cl])cc1	-61.4	–	?	–	–	–
COc1cccc(N2C(=O)/C(=C/c3ccc(C)o3)C(=O)NC2=S)c1	–	?	?	–	–	–
Cc1nc2ccc(NC(=O)C3COc4ccccc4O3)cc2s1 (stereo not drawn)	–	–	15.8µM	–	–	–
COc1ccc(Cn2c(O)c(/C=N/NC(=O)c3ccccc3)c(=O)[nH]c2=O)cc1	–	–	–	–	–	–
CC(=O)[C@H]1CC[C@H]2[C@@H]3CCC4=CC(=O)CC[C@]4(C)[C@H]3CC[C@]12C	–	–	35.5µM	–	–	–
COc1ccccc1N1CCN(C(=O)c2cc3c(-c4ccccc4F)nn(C)c3s2)CC1	–	17.8µM	15.8µM	–	–	·
